The list is not random: actives were taken first. Their share in the collection is about 9%.
JMJD2A Tudor inh = qHTS Assay for Inhibitors of JMJD2A-Tudor Domain | Lysine-specific demethylase 4A (Homo sapiens), O75164 | AlphaScreen JMJD2A-Tudor / H3K4me3 peptide binding | Potency, µM (highest dose often 114 µM), for inactives: at the top dose activity change, negative = inhibition, hits mostly inhibitors | actives 4.4% (n = 390,000) | AID 504339, 2011; further: on the % scale 0 is the no-effect control and ±100 the full control effect; nearly all actives have a fitted effect of over 50% in size
BAZ2B inh = qHTS Assay for Inhibitors of BAZ2B; Bromodomain adjacent to zinc finger domain protein 2B (Homo sapiens), Q9UIF8; AlphaScreen BAZ2B-H3K14Ac peptide displacement; Potency, µM (doses to about 114 µM), for inactives: top-dose activity change, negative = inhibition, usual class: inhibitors; actives 4.4% (n = 360,000); AID 504333, 2011; further: on the % scale 0 is the no-effect control and ±100 the full control effect; nearly all actives have a fitted effect of over 60% in size
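In this displacement format the biotinylated H3(5-23) peptide acetylated at Lys14 serves as ligand at 50 nM, with BAZ2B at 50 nM in PBS pH 7.4 containing 0.01% Tween-20. Donor and acceptor beads are 10 ug/mL final.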
HP1b binding inh = HTS for Inhibitors of HP1-beta Chromodomain Interactions with Methylated Histone Tails; AlphaScreen HP1-beta / biotin-H3K9me3 peptide binding; Potency, µM (highest dose often 114 µM), without a hit: at the top dose activity change, negative = inhibition, most hits filed as inhibitors; actives 0.56% (n = 390,000); AID 540317, 2011; further: nearly all actives have a fitted effect of over 70% in size
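Compound inhibition of the preformed complex between 50 nM HP1-beta and 50 nM biotinylated H3K9me3 peptide was read by AlphaScreen. Buffer was PBS pH 7.4 with 0.01% Tween-20. Incubations ran 30 min at room temperature, with 10 ug/mL donor/acceptor beads.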
12-LOX inh = Primary qHTS assay for inhibitors of human arachidonate 12S-lipoxygenase (ALOX12): Round 2. actives 1.1% (n = 580,000). purified 12hLO, xylenol orange hydroperoxide absorbance. AID 1671190, 2021. Polyunsaturated fatty acid lipoxygenase ALOX12 (Homo sapiens), P18054. Potency, µM (highest dose often 108 µM), for the others: at the highest dose activity change, negative = inhibition, actives largely listed as inhibitors; further: on the % scale 0 is the no-effect control and ±100 the full control effect
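Purified human 12hLO (150 nM final) in 25 mM Hepes, 0.01% Triton X-100, pH 7.0 was preincubated 15 min at room temperature with compound. Then 40 uM arachidonic acid was added, 30 min. Hydroperoxide was read by Fe-XO absorbance ratio 573/405 nm.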
PLK1 PBD inh = qHTS for Inhibitors of PLK1-PDB (polo-like kinase 1 - polo-box domain): Primary Screen; Potency, µM, for inactives: max response, negative = inhibition, most hits filed as inhibitors; Plk1 PBD binding of FITC phosphopeptide, fluorescence polarization; actives 2.8% (n = 360,000); further: series mostly up to about 57 µM; on the % scale 0 is the no-effect control and ±100 the full control effect; nearly all actives have a fitted effect of over 65% in size
G9a inh = qHTS Assay for Inhibitors of Histone Lysine Methyltransferase G9a. Histone-lysine N-methyltransferase EHMT2 (Homo sapiens), Q96KQ7. G9a H3K9 monomethylation, AlphaScreen, 2 h. Potency, µM (series often up to 102 µM), for the others: top-dose activity, negative = inhibition, usual class: inhibitors. actives 8.8% (n = 350,000); further: on the % scale 0 is the no-effect control and ±100 the full control effect; nearly all actives have a fitted effect of over 75% in size
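Enzyme 20 nM + cpd, 15 min RT; add b-H3K9 pep 500 nM / SAM 20 uM; 2 h RT; anti-H3K9me1 Ab 0.5 ug/mL + SA donor / anti-rabbit acceptor beads 20 ug/mL each, 10 min; AlphaScreen read.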
Numbers without * were called inactive; u = inconclusive; x = not tested or not shown; [ ] = remark or other dose. The call rests on the fitted dose curve; in most records, active means well fitted curve in the direction sought with a large enough effect; inconclusive means small, poorly fitted or top-dose-only effect, or another doubt; inactive means no such curve, though single readings can be large; an effect the other way counts as inactive or inconclusive. Potency means the concentration at half of the fitted maximal effect.

SMILES | JMJD2A Tudor inh | BAZ2B inh | HP1b binding inh | 12-LOX inh | PLK1 PBD inh | G9a inh
O=C1c2cccc3cccc(c23)C(=O)N1c1ccc(O)cc1 | -25% | 79µM* | 24% | -8% | -6% | -14%
O=C1C2CCCCC2C(=O)N1c1ccc(NC2CCN(Cc3ccccc3)CC2)c([N+](=O)[O-])c1 (configuration not stated) | 45µM* | 40µM* | u | -2% | -1% | u
CCOc1ccc(C(=O)CCC(=O)NCC(=O)NC2CC2)cc1 | x | x | x | 4% | x | x
OC(COCc1ccco1)CN1CCN(C(c2ccccc2)c2ccccc2)CC1 (configuration not stated) | 1.3µM* | 35µM* | 28µM* | u | -2% | -159%
NS(=O)(=O)c1ccc(N/N=C/c2ccccc2)c([N+](=O)[O-])c1 | x | x | x | 5% | x | x
CCC(C(=O)OCC(=O)Nc1ccc(Cl)c(S(=O)(=O)N(C)C)c1)c1ccccc1 (configuration not stated) | -27% | -30% | 31% | 18% | -7% | u
O=C(CCN1C(=O)/C(=C/c2ccccc2)SC1=S)Nc1cccnc1 | -1% | 4% | -8% | -5% | -5% | -6%
COc1ccccc1OCC(=O)Nc1ccc2c(c1)n(C)c(=O)n2C | -6% | 56µM* | 29% | 4% | -1% | u
C=CC(=O)c1ccc(CCCCCC)cc1 | x | x | x | x | x | 11µM*
Cc1nccn1CCCNC(=O)CC1C(=O)NCCN1Cc1ccccc1C(F)(F)F (configuration not stated) | -20% | -8% | 47% | -5% | -6% | u
C[C@@H]1CN=C2N(CCNC(=O)CCC3CCCCC3)[C@H](Cc3ccc(O)cc3)CN21 | 50µM* | -28% | -10% | u | u | 3%[12.7 µM]
CCN(CC)c1ccc(/C=N/Nc2nc3ccccc3[nH]2)c(O)c1 | 50µM* | 40µM* | -16% | u | -14% | u
Cc1ccc(CNC(=O)c2cnc3c(-c4ccc(F)cc4)c(C)nn3c2C)o1 | -4% | 2% | 55% | 6% | x | 10%[59 µM]
Cn1c(CNC(=O)CSc2n[nH]c(-c3ccccc3Cl)n2)nc2ccccc21 | -27% | 4% | 25%[57 µM] | -7% | x | 28µM*
Oc1cccc(Nc2nc(O)c(/C=C3\C=Nc4ccccc43)s2)c1 | -24%[11.4 µM] | u | 11% | -14% | 29% | 50µM*
O=c1cc2oc3cc(O)c(O)cc3c(-c3ccccc3O)c-2cc1O | 4µM* | 7.9µM* | 14µM* | x | 24µM* | 16µM*
O=C(Nc1ccccc1)Oc1ccc[nH]c1=O | -17% | u | -3% | u | 15µM* | u
CCCNC(=O)Cc1ccc(-n2c(=O)c3ccccc3n(CC(=O)Nc3cc(C)cc(C)c3)c2=O)cc1 | x | x | x | -22% | x | x
O=C(COc1ccccc1F)NNC(=O)c1cccc(-n2cccc2)c1 | -11% | -38% | 34% | x | -3% | x
COc1nc(-c2ccccc2)ccc1-c1noc(-c2cccs2)n1 | -11% | x | 41% | 51% | 4% | x
CN(CCCc1cnc[nH]1)C(=S)NCCCN(Cc1ccc(Cl)cc1)c1ccc(Br)cn1 | 32µM* | x | u | x | x | x
O=C(CSc1oc(-c2ccco2)nc1S(=O)(=O)c1ccccc1)NCC1CCCO1 (configuration not stated) | -10% | 11% | 23% | u | -22% | u
O=C1CCC(=O)N1c1ccc(-c2nc3sc4c(c3c(=O)o2)CCC4)cc1 | -25% | 0% | 15% | 123% | -22% | 11%[12.7 µM]
CC(C)c1nc2c(c(-c3ccc(O)cc3)n1)CCN(Cc1ccccc1)CC2 | x | x | x | 26% | x | x
Cn1nnnc1NC(=O)c1ccccc1Cl | u | 50µM* | 37% | u | -3% | 40µM*
SMILES | JMJD2A Tudor inh | BAZ2B inh | HP1b binding inh | 12-LOX inh | PLK1 PBD inh | G9a inh
CC(=O)c1cccc(S(=O)(=O)Nc2ccc(N3CCOCC3)cc2)c1 | -21% | -24% | -37% | -4% | -9% | 50µM*
O=C(Nc1ccncc1)c1cccc(S(=O)(=O)N2CCN(c3ccc(F)cc3)CC2)c1 | u | u | -23% | 3% | -6% | u
Cc1ccc([N+](=O)[O-])cc1S(=O)(=O)Nc1cccc(-c2ccc(N3CCCC3)nn2)c1 | -28% | u | 2% | -7% | -14% | 14µM*
Cc1nccn1CC(=O)c1ccc(O)c(O)c1 | 20µM* | 56µM* | 20% | -17% | 21µM* | 10%[0.501 µM]
c1ccc(Cc2nnc3sc(-c4ccco4)nn23)cc1 | u | u | u | 50% | 21µM* | 35µM*
CCOC(=O)Cc1csc(NS(=O)(=O)c2cccc([N+](=O)[O-])c2)n1 | -17% | -6% | 4% | 0% | -4% | -7%[0.501 µM]
COc1ccc(-c2nc3ccccc3n2OC(C)C(=O)O)cc1 (configuration not stated) | -1% | -1% | 51% | u | -1% | 17%
O=C(N/N=C/c1cccc(O)c1)c1ccc(-n2cnnn2)cc1 | -12% | 8% | 59% | 19% | 0% | 8%

High-throughput results deposited in PubChem by National Center for Advancing Translational Sciences (NCATS).
